Test [1] is described as follows: qHTS assay for small molecules that induce genotoxicity in human embryonic kidney cells expressing luciferase-tagged ATAD5 (AID 651632). Also: nearly all actives have a fitted effect of over 15% in size. Also: potency is read from the fitted curve at half-maximal effect. The procedure, abridged:
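Increased luciferase signal from ATAD5-tagged reporter cells indicates DNA-damage-driven ATAD5 induction. HEK293T cells are treated for 16 hr at 37C before detection with Amplite.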
A general note: In qHTS, concentration-response curves come from the screen itself.

The nature of test [2]: qHTS assay for small molecule agonists of the p53 signaling pathway - cell viability (AID 651633; calls by dose curve; also: nearly all actives have a fitted effect of over 30% in size; also: potency is read from the fitted curve at half-maximal effect). In short, it runs like this:
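p53RE-bla cells, seeded at 4,000 per well and rested 5 h at 37 C/5% CO2, received compounds in DMSO for 16 h at 37 C. CellTiter-Glo was then added, and luminescence was read after 30 min at room temperature to gauge cytotoxicity.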

Test [3] can be described thus: qHTS assay for small molecules that induce genotoxicity in human embryonic kidney cells expressing luciferase-tagged ATAD5 - cell viability (AID 651634; calls by dose curve; also: nearly all actives have a fitted effect of over 25% in size; also: potency is read from the fitted curve at half-maximal effect). The procedure, abridged:
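Cytotoxicity counterscreen in HEK293T cells bearing an ATAD5-luciferase reporter: live-cell protease activity measured by CellTiter-Fluor fluorescence after 15.5 hr compound exposure.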

A short description of test [4]: qHTS assay for small molecule disruptors of the mitochondrial membrane potential - cell viability (AID 720634; calls by dose curve;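 also: human HepG2 liver cancer cells; series mostly up to about 83 µM; nearly all actives have a fitted effect of over 20% in size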). In short, it runs like this: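 After overnight attachment at 37 C, HepG2 cells received compound or DMSO vehicle for 1 hr. Viability is then taken from ATP-driven luminescence following a 30 min room-temperature CellTiter-Glo step.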
A short description of test [5]: qHTS assay to test for compound auto fluorescence at 590 nm (red) in HepG2 cells (AID 720674). In short, it runs like this:
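Intrinsic compound fluorescence in the red window (Ex/Em 540/590 nm) is measured in attached HepG2 cells exposed for 1 hr, DMSO vehicle as baseline, benchmarked to Rose Bengal sodium.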

A short description of test [6]: qHTS assay to test for compound auto fluorescence at 535 nm (green) in HepG2 cells (AID 720675).
Test [7] in a line: qHTS assay to test for compound auto fluorescence at 460 nm (blue) in HEK293 cells (AID 720678). The procedure, abridged:
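Blue read-out at excitation 405 nm and emission 460 nm follows overnight compound exposure of HEK293 cells at 37C in 5% CO2. Activity is given as auto fluorescence equivalency to triamterene.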

Test [8] is described as follows: qHTS assay to test for compound auto fluorescence at 590 nm (red) in HEK293 cells (AID 720679). In short, it runs like this: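 Red channel, Ex/Em 540/590nm; signal expressed as equivalency to Rose Bengal sodium. HEK293, 2,000 cells/well, 10% dialyzed FBS; 23 nL compound pinned after 4-5 hr attachment; overnight 37C/5% CO2 before reading.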
Test [9] in a line: qHTS assay for small molecule disruptors of the mitochondrial membrane potential (AID 720635). Also: potency is read from the fitted curve at half-maximal effect. The procedure, abridged:
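HepG2 cells (2,000/well) attached overnight at 37C, then took compound for 1 hr at 37C, 5% CO2. Mito-MPS dye was added for 30 min; fluorescence was read at 490/535 nm (monomers) and 540/590 nm (aggregates).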

The values below come from PubChem BioAssay (Tox21).

Each structure is given as a SMILES string. Results filed as inconclusive are left out. Calls of active or inactive are those of the source. Unless noted, calls follow the shape of the dose curve; as a rule, active = well fitted curve in the direction sought with a large enough effect in the repeat runs; inconclusive = weak or mixed curves; inactive = no such curve, though single readings can be large; an effect the other way counts as inactive or inconclusive.

As for `C[C@]12CCC(=O)C[C@@H]1CC[C@@H]1[C@@H]2CC[C@]2(C)C=CC[C@@H]12`, the Potency entry in test [1], in test [2], in test [3], in [4], in test [5] and in test [6] was “inactive” each time. Further, the Potency entry in test [7] and in test [8] was “inactive” each time.
Consider `CCN(CC)CCCC(C)Nc1cc(/C=C/c2ccccc2Cl)nc2cc(Cl)ccc12` (stereo unspecified), for which the Potency result in test [1], in [2], in test [3], in test [4], in [5] and in test [6] was “inactive” throughout. Also, the Potency result in test [7] and in [8] was “inactive” in each case.
Turning to `O=C(NNCNNC(=O)c1ccncc1)c1ccncc1`, the Potency result in test [1], in test [2], in test [3], in test [4], in test [5] and in test [6] was “inactive” each time. In addition, the Potency entry in [7] and in test [8] was “inactive” in each case.
`CO/N=C(\C(=O)N[C@@H]1C(=O)N2C(C(=O)O)=C(CSc3nnnn3C)CS[C@H]12)c1csc(N)n1`: the Potency entry in [1], in test [2], in [3], in test [4], in test [5] and in test [6] was “inactive” in each case. Moreover, the Potency entry in test [7] and in test [8] was “inactive” in each case.
`CCCOc1cc(N)ccc1C(=O)OCCN(CC)CC`: the Potency entry in test [1], in test [2], in [3], in [4], in test [5] and in [6] was “inactive” each time. The Potency entry in [7] and in [8] was “inactive” throughout.
On to `CC(C)(S)[C@@H](N)C(=O)O`, for which the Potency entry in test [1], in [2], in test [3], in [4], in test [5] and in test [6] was “inactive” in each case. For the same molecule, the Potency entry in test [7] and in [8] was “inactive” throughout.
Turning to `CCCCCCCCCCCC(=O)OC[C@@H](O)C1OC[C@H](O)[C@H]1O` (stereo partly specified), the Potency entry in test [1], in test [2], in test [3], in test [4], in [9] and in test [6] was “inactive” each time. Moreover, the Potency result in test [7] and in [8] was “inactive” throughout.
As for `O=c1oc2cc(O)ccc2s1`, the Potency result in [1], in test [2], in test [3], in test [4], in [5] and in [6] was “inactive” each time. Also, the Potency result in [7] and in [8] was “inactive” in each case.
With `CC(C)(CO)[C@@H](O)C(=O)NCCCC(=O)O`, the Potency entry in test [1], in [2], in test [3], in [4], in test [5] and in test [6] was “inactive” each time. For the same molecule, the Potency result in [7] and in test [8] was “inactive” in each case.
For the molecule `CCCCCCCCCCCCCCCC(=O)OCCC1CCN(CCCN2c3ccccc3Sc3ccc(S(=O)(=O)N(C)C)cc32)CC1`, the Potency result in [1], in [2], in [3], in [4], in [5] and in test [6] was “inactive” each time. The Potency entry in [7] and in test [8] was “inactive” each time.
`O=C(Cn1c(=O)sc2ccc(Cl)cc21)N1CCN(CCO)CC1`: the Potency entry in test [1], in test [2], in [3], in test [4], in [9] and in test [6] was “inactive” each time. The Potency result in test [7] and in test [8] was “inactive” throughout.
Turning to `C[C@H]1C[C@@H]2[C@H]([C@@H](O)C[C@@]3(C)[C@H]2CC[C@]3(O)C(=O)COC(=O)CCC(=O)O)[C@@]2(C)C=CC(=O)C=C12`, the Potency entry in [1], in [2], in [3], in test [4], in test [5] and in [6] was “inactive” in each case. Besides, the Potency entry in [7] and in [8] was “inactive” throughout.
Consider `COC(=O)CC[C@H](N)C(=O)O`, for which the Potency entry in test [1], in test [2], in [3], in test [4], in [5] and in test [6] was “inactive” in each case. For the same molecule, the Potency result in test [7] and in [8] was “inactive” in each case.
`COc1cc(NCCCC(C)N)c2ncccc2c1` (stereo unspecified): the Potency result in test [1], in [2], in [3], in test [4], in test [5] and in [6] was “inactive” throughout. The Potency result in test [7] and in [8] was “inactive” throughout.
Regarding `CCCCCCCCCCCCCCCCCC(=O)OCC(C)O` (stereo unspecified), the Potency entry in test [1], in test [2], in test [4], in [5], in test [6] and in test [7] was “inactive” throughout. Moreover, the Potency result in [8] is “inactive”. Besides, in test [3], the Potency is 23.7 µM (active).
`COc1cc(-c2ccc(-[n+]3nc(-c4ccccc4)nn3-c3ccc([N+](=O)[O-])cc3)c(OC)c2)ccc1-[n+]1nc(-c2ccccc2)nn1-c1ccc([N+](=O)[O-])cc1`: the Potency was 5.96 µM (active) in test [1], 11.9 µM (active) in [2] and 29.8 µM (active) in test [3]. Moreover, the Potency entry in [4], in [5], in test [6], in test [7] and in test [8] was “inactive” each time.
Consider `CCCCCC(O)/C=C/C=O` (stereo unspecified), for which the Potency entry in test [1], in test [2], in [3], in test [4], in test [9] and in test [6] was “inactive” throughout. The Potency result in [7] and in [8] was “inactive” in each case.
On to `NNc1nnc(Cc2ccncc2)c2ccccc12`, for which the Potency entry in test [1], in test [2], in [3], in test [4], in [5] and in test [6] was “inactive” in each case. The Potency result in test [7] and in test [8] was “inactive” in each case.
Turning to `OC1OC[C@@H](O)[C@H](O)[C@@H]1O` (stereo partly specified), the Potency entry in test [1], in test [2], in test [3], in test [4], in test [5] and in [6] was “inactive” in each case. Also, the Potency result in [7] and in [8] was “inactive” each time.
Consider `C[C@H]1[C@@H](OC(=O)CCC(=O)O)O[C@@H]2OC3(C)CC[C@H]4[C@H](C)CC[C@@H]1[C@@]24OO3`, for which the Potency result in [1], in test [2], in test [4], in [5], in test [6] and in [7] was “inactive” throughout. The Potency result in [8] was “inactive”. The Potency in test [3] was 2.37 µM (active).
Take `C[C@]12C=CC(=O)N[C@@H]1CC[C@@H]1[C@@H]2CC[C@]2(C)[C@@H](C(=O)Nc3cc(C(F)(F)F)ccc3C(F)(F)F)CC[C@@H]12`: the Potency entry in test [1], in [2], in test [3], in test [4], in [6] and in test [7] was “inactive” each time. In addition, in test [8], the Potency result was “inactive”. Besides, the Potency in [9] was 0.944 µM (active).
For the molecule `CC(C)(C)NCC(O)c1ccc(O)c(CO)n1` (stereo unspecified), the Potency entry in test [1], in [2], in test [3], in test [4], in [5] and in [6] was “inactive” throughout. In addition, the Potency result in test [7] and in test [8] was “inactive” in each case.
